From PubChem
MsrA inh = bovine MsrA enzyme inhibitors, primary screen, biochemical, absorbance, HTS | purified bovine MsrA, absorbance read-out | inhibition, % at 15.5 µM | AID 651718, 2012 | 360,000 tested, 0.75% active; in the data active means inhibition above about 4.5%;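 further: 0% = vehicle wells with enzyme and 100% = reference inhibitor wells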
bovine MsrA act = bovine MsrA enzyme activators, primary screen, biochemical, absorbance, HTS | Methionine sulfoxide reductase A (Bos taurus) | purified bovine MsrA, absorbance read-out | activation, % at 10.6 µM | 360,000 tested, 0.3% active | AID 602163, 2012; in the data active means activation above about 7.5%;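 further: 0% = vehicle and 100% = reference activator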
HGIII-sPLA2 inh = human group III sPLA2 inhibitors, primary screen, biochemical, QFRET, BODIPY PC-A2 liposome substrate; Group 3 secretory phospholipase A2 (Homo sapiens), Q9NZ20; QFRET BODIPY PC-A2 liposome hydrolysis, fluorescence; inhibition, % at 12.2 µM; 370,000 tested, 0.56% active; AID 743126, 2013;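 active means inhibition above mean plus 3 SD of compounds lying within the high and low control bounds, cut at about 19% in these data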;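 further: 0% = median of test compound wells and 100% = no enzyme DMSO wells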
Target sequence (Q9NZ20 whole entry, looked up): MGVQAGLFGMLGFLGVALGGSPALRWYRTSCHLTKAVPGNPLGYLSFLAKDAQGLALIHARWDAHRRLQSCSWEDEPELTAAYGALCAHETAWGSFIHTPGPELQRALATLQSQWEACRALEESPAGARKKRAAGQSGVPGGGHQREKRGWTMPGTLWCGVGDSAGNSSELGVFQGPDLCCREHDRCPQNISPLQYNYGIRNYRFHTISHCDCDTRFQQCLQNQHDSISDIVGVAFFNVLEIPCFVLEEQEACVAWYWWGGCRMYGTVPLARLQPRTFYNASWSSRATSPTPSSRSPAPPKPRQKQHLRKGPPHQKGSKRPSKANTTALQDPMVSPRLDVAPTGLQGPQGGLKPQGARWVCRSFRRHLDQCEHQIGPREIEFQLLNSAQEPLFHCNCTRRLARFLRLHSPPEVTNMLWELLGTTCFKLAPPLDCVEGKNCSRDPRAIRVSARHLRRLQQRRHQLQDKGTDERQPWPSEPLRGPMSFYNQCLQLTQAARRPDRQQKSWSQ
PG9 Ab binder = binders of HIV-1 gp120 antibody PG9, primary screen, biochemical, TR-FRET; HIV-1 gp120 / PG9 antibody interaction; TR-FRET gp120-PG9 antibody binding; inhibition, % at 6.7 µM; 360,000 tested, 0.43% active; in the data active means inhibition above about 8.5%
rCAG binder = binders of r(CAG) RNA repeats, primary screen, biochemical, fluorescence | 370,000 tested, 1.3% active | r(CAG) RNA repeat, TO-PRO-1 dye displacement fluorescence | inhibition, % at 3 µM | AID 651821, 2012;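 active means inhibition above the plate cutoff, the mean of all test compounds on that plate plus 3 SD, cut at about 35% in these data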;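 further: 0% = DMSO alone and 100% = 100 µM mitoxantrone as full dye displacement; higher means more dye released from RNA so lower well fluorescence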
rCAG bind conf = small molecules binding CAG repeat RNA – biochemical, fluorescence, confirmation; shares compounds with rCAG binder; AID 652065, 2013; inhibition, % at 3 µM; r(CAG) RNA repeat, TO-PRO-1 dye displacement fluorescence; 4,300 tested, 70% active;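 active means inhibition above a per-plate cutoff, the mean inhibition of sample wells plus 3 SD, cut at about 35% in these data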;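 further: loss of TO-PRO-1 fluorescence as compound displaces dye from 1x1 AA loop RNA; 0% = DMSO only wells and 100% = 100 µM mitoxantrone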
DNA CAG counter = displacement of TO-PRO-1 from CAG DNA duplex, counter-screen for rCAG RNA repeat binder project, biochemical, fluorescence, TO-PRO-1 dye, d(CAG) DNA oligo; 4,300 tested, 94% active; d(CAG) DNA oligo TO-PRO-1 dye displacement; AID 652068, 2013; shares compounds with rCAG binder; inhibition, % at 3 µM;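 active means inhibition above its plate's cutoff, the mean test-well inhibition plus 3 SD, cut at about 4.8% in these data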;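 further: 0% = DNA dye mix with DMSO and 100% = 100 µM mitoxantrone; hits displace the dye from DNA and so lower well fluorescence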
* = called active by the depositor; / = no result given. Only some compounds are listed: those with a hit (about 3.2% of all), similar ones and a draw of the others.

SMILES | MsrA inh | bovine MsrA act | HGIII-sPLA2 inh | PG9 Ab binder | rCAG binder | rCAG bind conf | DNA CAG counter
CCN(CC)C(=O)CC[C@@H]1CC[C@]2(CCCN(Cc3cccs3)C2)O1 | / | / | 4 | / | 0 | / | /
Cc1cccc(C(=O)NC(C(=O)Nc2ccc(S(=O)(=O)Nc3nccs3)cc2)C(C)C)c1 (stereo not given) | -1 | -2 | -37 | 0 | 42* | 35* | 13*
Cc1ccccc1NC(=O)CN1C(=O)S/C(=C\c2ccc(-c3cc(C(=O)O)ccc3C)o2)C1=O | 0 | -7 | -7 | -4 | 10 | / | /
Cc1nnc(NC(=O)c2cc(-c3ccco3)nc3ccccc23)s1 | 3 | -7 | 1 | 2 | 37* | 18 | 8.7*
O=C1NC(=O)/C(=C/c2cccc3ccccc23)S1 | 2 | -10 | -34 | -3 | 24 | / | /
COc1ccc(C2=NOC(Cn3nc(-c4ccccc4C)cc3C(=O)O)C2)cc1 (stereo not given) | 1 | -14 | -19 | -2 | 39* | 19 | 5.0*
CCCC[C@H](C(=O)N(CC)c1ccccc1)[C@@H](O)c1ccc(Cl)cc1 | / | / | -7 | / | 2 | / | /
O=C(c1cccc(I)c1)N1CCC(Oc2cccnc2)CC1 | / | / | 3 | / | 1 | / | /
COc1cc(C=NNC(=O)c2ccccc2NS(=O)(=O)c2cccs2)cc(OC)c1O | 4 | -5 | -13 | -1 | 42* | 51* | 12*
O=C(O)c1cc([N+](=O)[O-])cc([N+](=O)[O-])c1N1CCN(c2cccc(C(F)(F)F)c2)CC1 | 1 | 0 | -7 | -2 | 41* | 27 | 5.7*
CCNC(=O)N(C)[C@H]1C[C@H]2c3[nH]c4cccc(-c5ccc6c(c5)OCO6)c4c3CCN2C[C@H]1[C@H](C)O | / | / | -10 | / | 9 | / | /
CCNC(=O)Nc1ccc2c(c1)C(=O)N(C)[C@H]1CC[C@H](CC(=O)N[C@H](C)c3ccccc3)O[C@@H]1CO2 | / | / | -26 | / | 0 | / | /
C=CCOC(=O)C1=C(C)N=c2sc(=C3C(=O)N(CC(=O)O)c4ccccc43)c(=O)n2C1c1ccc(OC)cc1 (stereo not given) | / | / | 4 | / | 48* | 75* | 41*
O=C(c1ccc(Cl)c(Cl)c1)N1CCC(Oc2cccnc2)CC1 | / | / | 1 | / | 0 | / | /
Cc1ccc(N=C2NC(=O)/C(=C/C=C/c3ccco3)S2)cc1 | 0 | -3 | 0 | -3 | 59* | 54* | 26*
S=c1[nH]nc(-c2cc(-c3ccccc3)n[nH]2)n1N=Cc1c[nH]c2ccccc12 | / | / | -15 | / | 78* | 66* | 23*
O=C1NN(c2ccccc2)C(=O)/C1=C/c1ccc(Sc2cccc3ccccc23)o1 | 1 | -4 | -3 | 4 | 48* | 92* | 68*
CCCOc1ccc(C2C3=C(Nc4nc(N)[nH]c(=O)c42)c2ccccc2C3=O)cc1 (stereo not given) | 1 | -3 | 11 | 0 | 71* | 57* | 37*
C=CCN1C[C@@H](COCc2ccccc2)Oc2cc(F)ccc2S1(=O)=O | / | / | 1 | / | -1 | / | /
O=C(CCCN1C(=O)/C(=C/c2cccs2)SC1=S)Nc1ccc(C(=O)O)cc1 | 1 | -11 | 4 | -3 | 42* | 39* | 7.8*
Cc1ccc(/C=C(\C#N)C(=O)NCc2ccco2)o1 | 3 | -4 | 7 | -2 | -1 | / | /
CCC(C(=O)Nc1ccccc1N1CCCC1)c1cccc(Cl)c1 (stereo not given) | / | / | 8 | / | 0 | / | /
Cc1ccc(O)c(C(C)c2c[nH]c3ccccc23)c1 (stereo not given) | / | / | -73 | / | 4 | / | /
CC(C)(C)c1ccc(S(=O)(=O)N2CC(C(=O)O)Oc3ccc(Cl)cc32)cc1 (stereo not given) | -1 | 0 | -45 | 1 | 63* | 63* | 26*
CCc1nnc(NS(=O)(=O)c2ccc(NC(=S)NC(=O)c3ccccc3)cc2)s1 | -1 | -7 | -24 | 0 | 65* | 51* | 18*
SMILES | MsrA inh | bovine MsrA act | HGIII-sPLA2 inh | PG9 Ab binder | rCAG binder | rCAG bind conf | DNA CAG counter
C[C@H](O)[C@@H]1CN2CCc3ccc(N4CCOCC4)cc3[C@@H]2C[C@@H]1N(C)C(=O)c1cccc(Cl)c1 | / | / | 1 | / | 0 | / | /
O=C1NC(=O)/C(=C/c2ccc(-c3cc(C(=O)O)ccc3Cl)o2)S1 | 0 | -4 | -30 | -2 | 53* | 52* | 15*
O=C(O)C(Cc1ccccc1)N1C(=O)/C(=C/C=C/c2ccco2)SC1=S (stereo not given) | 1 | -9 | 1 | -2 | 90* | 92* | 68*
COc1ccc(S[C@]2(C(=O)N3CCOCC3)CC(=O)N(c3ccccc3)[C@@H]2c2ccc(OC)cc2)cc1 | / | / | -6 | / | 5 | / | /
Nc1[nH]n(-c2ccccc2)c(=O)c1N=Nc1ccc2c(c1)OCCO2 | 0 | -9 | 2 | -4 | 9 | / | /
C/C(=N\NC(=O)c1ccc(O)cc1)c1ccc2c(c1)Nc1ccccc1S2 | 1 | -2 | 3 | -4 | 6 | / | /
CCOC(=O)C1=C(c2ccccc2)N=c2s/c(=C\c3ccco3)c(=O)n2C1c1cccs1 (stereo not given) | 2 | -5 | 5 | -2 | 44* | 29 | 20*
COc1cc(/C=C2\SC(=O)N(c3cccc(Cl)c3)C2=O)cc([N+](=O)[O-])c1O | 1 | -2 | -10 | -3 | 37* | 85* | 44*
CC(C)C[C@@H]1NC(=O)[C@H]2C[C@@]3(C)c4ccccc4N[C@H]3N2C1=O | / | / | 6 | / | 4 | / | /
CCOc1ccc(S(=O)(=O)Nc2cc(NS(=O)(=O)c3ccc(OCC)cc3)cc(C(=O)O)c2)cc1 | 1 | -12 | -17 | 2 | 58* | 60* | 24*
Cc1ccc(F)c(S(=O)(=O)NC(=O)C2(C)CCN2C(=O)C2(c3ccc(Cl)cc3)CC2)c1 (stereo not given) | 1 | -7 | -2 | -2 | 36* | 35* | 7.6*
N#Cc1ccc(OCCCN2CCC(C(O)(c3ccccc3)c3ccccc3)CC2)cc1 | 1 | / | -19 | -1 | 1 | / | /
Cc1ccc(-n2c(SCc3cccc(F)c3)nc3ccccc3c2=O)cc1 | / | / | 8 | / | 6 | / | /
COc1cc(NS(=O)(=O)c2ccc(NC(=S)NC(=O)/C=C/c3ccc(F)cc3)cc2)ncn1 | 1 | -4 | 11 | 2 | 3 | / | /
